# Assay results taken from PubChem BioAssay (NCI).
# Where “and” joins values, the source holds several entries; their conditions need not be identical. Equal values may be shown once. About 83,000 compounds went through this panel and 20% of them were active in at least one assay; those are over-represented in the sample as a whole.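 Negative percent growth values reflect cell death: -40 means 40% of the cells present at the start died, and -100 means all died.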 Some structures have more than one record in an assay (separate samples or runs), and their calls can disagree. Calls of active or inactive are those of the source. The calls were made as follows: active = growth percent below 10; inactive = the rest.
# What was measured:
# Assay in all cases: NCI-60 one-dose screen, 48 h (100 = growth as untreated, 0 = no growth, -100 = all killed)
# T-47D breast = settings: 10 µM
# BT-549 breast = settings: 10 µM
# MDA-MB-435 melanoma = settings: 10 µM
# SW-620 colon = settings: 10 µM
# MCF7 breast = system: MCF7 breast
# HCT-116 colon = settings: 10 µM
# HCC-2998 colon = settings: 10 µM
# KM12 colon = settings: 10 µM
SMILES,growth (T-47D breast),growth (BT-549 breast),growth (MDA-MB-435 melanoma),growth (SW-620 colon),growth (MCF7 breast; 10 µM),growth (MCF7 breast; 100 µM),growth (HCT-116 colon),growth (HCC-2998 colon),growth (KM12 colon)
C=C1C(=O)OC2CC1C(OC(C)=O)C/C(C)=C/CC/C(C)=C\CCC2(C)O (stereo not given),4.13% (active),-83.9% (active),18.6% (inactive),1.39% (active),10.6% (inactive),-90.9% (active),-64.7% (active),-51.2% (active),23.2% (inactive)
CC1=CC(=C(c2ccc(N)cc2)c2ccc(N)cc2)C=CC1=N,3.11% (active) and 11.3% (inactive),5.57% (active) and 81.8% (inactive),13.6% (inactive) and 24% (inactive),17.2% (inactive) and 39.1% (inactive),9.83% (active) and 19.6% (inactive),,14% (inactive) and 11.5% (inactive),21.1% (inactive) and 48.1% (inactive),0.202% (active) and 9.48% (active)
O=[N+]([O-])c1cc[n+]([O-])cc1,120% (inactive),92.4% (inactive),112% (inactive),99.3% (inactive),97.6% (inactive),,107% (inactive),97% (inactive),104% (inactive)
Cc1ccc(Sc2ccccc2N)cc1,99.8% (inactive),89.8% (inactive),120% (inactive),58.3% (inactive),53.7% (inactive),,55.8% (inactive),132% (inactive),102% (inactive)
C#CCN(Cc1ccc2nc(N)[nH]c(=O)c2c1)c1ccc(C(=O)NC(CCC(=O)O)C(=O)O)cc1 (stereo not given),,76.9% (inactive),90.7% (inactive),61.8% (inactive),22.4% (inactive),,45.7% (inactive),31.6% (inactive),70.2% (inactive)
Cc1cc(N(CCOS(C)(=O)=O)CCOS(C)(=O)=O)ccc1C=Nc1ccc(-c2nc(Cc3ccccc3)sc2C)cc1,20.5% (inactive),52.8% (inactive),63.2% (inactive),61.6% (inactive),36.8% (inactive),,63.4% (inactive),-28.3% (active),68.7% (inactive)
COc1cc([C@@H]2c3cc4c(cc3[C@@H](Nc3ccc(NC(=O)c5cc([N+](=O)[O-])cn5C)cc3)[C@H]3COC(=O)[C@H]23)OCO4)cc(OC)c1O,,,,,,5.63% (active),,,
CN(C)CCOC1(Cc2ccc(Cl)cc2Cl)CCC(C(C)(C)C)CC1 (stereo not given),-21.2% (active) and -41.1% (active),58.8% (inactive) and 24% (inactive),11% (inactive) and -57.6% (active),-51.8% (active) and -57.6% (active),-46.4% (active) and -87.7% (active),,13.2% (inactive) and -81.3% (active),-92.9% (active) and -95.5% (active),20.2% (inactive) and -46.6% (active)
COc1ccc(C(=O)C(CN(C)C)CN(C)C)cc1,9.04% (active),112% (inactive),36.8% (inactive),-80.5% (active),14.3% (inactive),,4.91% (active),109% (inactive),108% (inactive)
